Consider 13 molecules from PubChem BioAssay (NCATS).

Each structure is given as a SMILES string. Values without a mark were called inactive. Records with an inconclusive call do not appear. The source made the active and inactive calls. Unless noted, calls follow the shape of the dose curve; as a rule, active = well fitted curve in either direction with a large enough effect (not every such curve was filed as active); inconclusive = small, poorly fitted or top-dose-only effect, or another doubt; inactive = flat fitted curve, though single readings scatter. Where only a bound is given, the exact number is not on record here.

For experiment [1], the target named is Lysosomal acid glucosylceramidase (Homo sapiens) (UniProt P04062). The experiment can be described thus: Glucocerebrosidase-p2 (AID 348; in the data active = potency below about 10 µM; also: potency is read from the fitted curve at half-maximal effect). As to conditions: purified GBA, blue fluorogenic substrate, 40 min. Summed up: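 Compounds titrated from 0.6 nM upwards against 0.2 nM enzyme in pH 5.9 citric acid/KH2PO4, taurocholate, tween-20; blue fluorogenic substrate 80 uM, 40 min room temperature, stopped and read Ex 365/Em 440 for AC50.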

Experiment [2] can be described thus: AP1 Signaling Pathway (AID 357).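 Also: ME-180 reporter cells stimulated with EGF at its EC50 level; % is scaled to controls: 0 for no effect and ±100 for the full control effect.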 As to conditions: ME-180 AP-1-bla reporter, EGF-induced, beta-lactamase ratio, 5 h; at 7.69 µM (top of the series) unless noted. Summed up:
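Modulation of EGF-driven AP-1 transcription was assessed with a beta-lactamase reporter in ME-180 cells. Compound and EC50 EGF were co-incubated 5 hours at 37 °C before 2.5-hour CCF4 loading at room temperature and dual-emission reading.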

A short description of experiment [3]: NFAT Signaling Pathway (AID 444).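 Also: carbachol stimulus at about its EC50 of 1 µM final; % is scaled to controls: 0 for no effect and ±100 for the full control effect.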 As to conditions: Jurkat NFAT-bla M1, carbachol, beta-lactamase ratio, 5 h; at 7.69 µM (top of the series) unless noted. Summed up:
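Jurkat cells with NFAT-driven β-lactamase reporter and co-expressed M1 receptor, stimulated with carbachol (final 1 uM, ~EC50), compound titration, 5 h at 37 °C. CCF4 loaded 1 h at RT; 460/530 nm ratio gave %activity and AC50.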

Experiment [4] in a line: Stat Signaling Pathway (AID 446).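 Also: ME-180 cervical cancer cells given 40 pM IL-6 alongside compound; SIE-controlled beta-lactamase reporter measured as 460/530 nm FRET emission ratio; % is scaled to controls: 0 for no effect and ±100 for the full control effect.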 As to conditions: ME-180 SIE beta-lactamase reporter, IL-6 stimulated, 5 h; at 7.69 µM (top of the series) unless noted. Summed up:
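ME-180 cells carrying a SIE-driven beta-lactamase reporter are stimulated with 40 pM IL-6 for 5 h at 37C in the presence of compound. The 460/530 nm FRET substrate ratio is read after 2.5 h at RT. Data are normalised to 300 pM IL-6 and to 125 nM JAK inhibitor controls.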

Experiment [5] addresses Glucocorticoid receptor (Homo sapiens) (UniProt P04150). The experiment can be described thus: GR-GFP Redistribution (AID 450;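 active = compounds whose dose series gives a full or clear partial fitted curve of increased nuclear translocation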; also: potency is read from the fitted curve at half-maximal effect). As to conditions: U2OS GR-GFP nuclear translocation, laser cytometry, 2 h.
Experiment [6] shares this target. Description: GR-EFC Redistribution (AID 451; calls by dose curve; also: potency is read from the fitted curve at half-maximal effect). As to conditions: CHO-K1 GR-EFC translocation, beta-gal luminescence, 2 h. Summed up: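 CHO-K1 cells expressing nuclear EA and GR-ED fragments of b-gal; compounds titrated up to 46 uM final, 2 h at 37 C. GR nuclear translocation read as complemented b-gal luminescence after 1 h RT detection.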
Experiment [7] has as its target Mitogen-activated protein kinase 10 (Mus musculus) (UniProt Q61831). Description: JNK3 AlphaScreen Assay (AID 530).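 Also: kinase came from lysate of stimulated human HepG2 cells; signal reports phosphorylation of biotinylated GST-cJun 1-79 at Ser73 with 10 µM ATP; % is scaled to controls: 0 for no effect and ±100 for the full control effect.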 As to conditions: JNK3 lysate, c-Jun phosphorylation; series mostly up to 11.4 µM. Summed up: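 Pre-activated (IL-1β/TNFα) JNK3 in HepG2 lysates phosphorylates biotin-GST-cJun(1-79), 10 uM ATP; anti-phospho-cJun(Ser73) AlphaScreen read at room temperature, pH 7.6 Tris buffer. Compounds pre-incubated 15 min as titrations.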

Experiment [8] concerns the target 3',5'-cyclic-AMP phosphodiesterase 4B (Homo sapiens) (UniProt Q07343). The experiment can be described thus: qHTS Assay for Inhibitors of PDE-IV (AID 607; active = well fitted activation curve with a large enough effect in the main read-out, with a control signal flat, not every such curve was filed as active; also: % of control where 0% means no effect). As to conditions: HEK293 ACTOne CNG channel cells, membrane potential fluorescence; series mostly up to 22.9 µM. Summed up: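 HEK293 ACTOne cells with CNG channel (1000/well), endogenous PDE4; membrane potential dye, compounds up to 22.9 uM final. Fluorescence Ex 535/Em 590; RO 20-1724 (100 uM final) as reference.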
(Quantitative high-throughput screening tests each substance at several concentrations.)

Experiment [9] in a line: qHTS Assay for Identification of Small Molecule Agonists for Hypoxia Response Element Signaling Pathway (AID 914; active = well fitted activation curve with a large enough effect in the signal ratio, with a control signal flat, not every such curve was filed as active; the % refers to the signal ratio; also: % of control where 0% means no effect). As to conditions: ME-180 (cervical carcinoma) HRE-bla reporter, beta-lactamase ratio, CoCl2, 17 h; activation: active compounds read high. Summed up:
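In Opti-MEM containing 0.5% dialyzed FBS and 10 mM HEPES, ME-180 HRE-bla cells received a compound titration and EC50 CoCl2. They were incubated 17 hours, then CCF4-loaded 2.5 hours at room temperature before ratio reading.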

Experiment [10] deals with Cytochrome P450 3A4 (Homo sapiens) (UniProt P08684). The experiment can be described thus: qHTS Assay for Activators of Cytochrome P450 3A4 (AID 885; active = well fitted curve in the direction sought with a large enough effect; an effect the other way counts as inactive or inconclusive; also: nearly all actives have a fitted effect of over 65% in size). As to conditions: recombinant CYP3A4, Luciferin-PPXE luminescence, 60 min; series mostly up to 11.4 µM. Summed up:
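Human CYP3A4 (20 nM) with Luciferin-PPXE at 25 uM (its KM) in 200 mM KPO4; 10 min compound preincubation, then NADPH regeneration and 60 min reaction at RT. Luciferin read by luminescence; normalized to 57 uM ketoconazole full inhibition.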

The target of experiment [11] is Cytochrome P450 2C19 (Homo sapiens) (UniProt P33261). Description: qHTS Assay for Inhibitors and Substrates of Cytochrome P450 2C19 (AID 899; active = well fitted curve in the direction sought with a large enough effect; an effect the other way counts as inactive or inconclusive; also: nearly all actives have a fitted effect of over 60% in size; also: potency is read from the fitted curve at half-maximal effect). As to conditions: recombinant CYP2C19, luciferin-H EGE luminescence; series mostly up to 11.4 µM. Summed up:
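Luminescent read-out of luciferin formed from Luciferin-H EGE (10uM, equal to KM). Enzyme 5nM in 50mM KPO4; compound added, 10 min at 37C, then NADPH regenerating system for 60 min at 37C. Full inhibition defined by 57uM ketoconazole.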

Experiment [12] has as its target Cytochrome P450 2D6 (Homo sapiens) (UniProt P10635). The experiment can be described thus: qHTS Assay for Inhibitors and Substrates of Cytochrome P450 2D6 (AID 891; active = well fitted curve in the direction sought with a large enough effect; an effect the other way counts as inactive or inconclusive; also: nearly all actives have a fitted effect of over 60% in size; also: potency is read from the fitted curve at half-maximal effect). As to conditions: recombinant CYP2D6, luciferin-ME EGE luminescence; series mostly up to 11.4 µM. Summed up:
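Human CYP2D6 (5 nM) with 30 uM Luciferin-ME EGE (at Km) in 100 mM KPO4, compound preincubated 10 min, then NADPH regeneration system for 60 min at room temperature. Luciferin read by luminescence; normalized to 1.43 uM quinidine.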

3',5'-cyclic-AMP phosphodiesterase 4B (Homo sapiens), sequence (Q07343 whole entry, looked up): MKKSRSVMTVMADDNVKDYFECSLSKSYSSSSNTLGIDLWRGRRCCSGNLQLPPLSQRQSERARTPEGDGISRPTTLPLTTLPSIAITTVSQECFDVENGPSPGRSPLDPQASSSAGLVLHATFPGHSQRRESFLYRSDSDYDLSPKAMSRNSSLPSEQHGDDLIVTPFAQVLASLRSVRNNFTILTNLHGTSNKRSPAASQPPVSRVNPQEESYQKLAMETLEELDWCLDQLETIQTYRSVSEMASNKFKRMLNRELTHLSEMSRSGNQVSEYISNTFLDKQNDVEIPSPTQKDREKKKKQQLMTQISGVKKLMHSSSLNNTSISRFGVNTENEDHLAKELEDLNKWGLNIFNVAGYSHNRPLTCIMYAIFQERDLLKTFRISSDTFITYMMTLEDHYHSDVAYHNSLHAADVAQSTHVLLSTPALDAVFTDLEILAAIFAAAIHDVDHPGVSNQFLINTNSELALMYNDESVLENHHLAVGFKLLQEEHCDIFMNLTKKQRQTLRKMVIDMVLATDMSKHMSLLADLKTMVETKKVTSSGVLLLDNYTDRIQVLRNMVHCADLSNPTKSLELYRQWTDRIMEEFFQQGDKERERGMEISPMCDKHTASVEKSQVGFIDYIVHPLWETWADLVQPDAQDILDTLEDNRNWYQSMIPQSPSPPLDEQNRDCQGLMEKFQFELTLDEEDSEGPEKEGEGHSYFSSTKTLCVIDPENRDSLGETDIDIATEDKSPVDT
Cytochrome P450 2C19 (Homo sapiens), sequence (P33261 whole entry, looked up): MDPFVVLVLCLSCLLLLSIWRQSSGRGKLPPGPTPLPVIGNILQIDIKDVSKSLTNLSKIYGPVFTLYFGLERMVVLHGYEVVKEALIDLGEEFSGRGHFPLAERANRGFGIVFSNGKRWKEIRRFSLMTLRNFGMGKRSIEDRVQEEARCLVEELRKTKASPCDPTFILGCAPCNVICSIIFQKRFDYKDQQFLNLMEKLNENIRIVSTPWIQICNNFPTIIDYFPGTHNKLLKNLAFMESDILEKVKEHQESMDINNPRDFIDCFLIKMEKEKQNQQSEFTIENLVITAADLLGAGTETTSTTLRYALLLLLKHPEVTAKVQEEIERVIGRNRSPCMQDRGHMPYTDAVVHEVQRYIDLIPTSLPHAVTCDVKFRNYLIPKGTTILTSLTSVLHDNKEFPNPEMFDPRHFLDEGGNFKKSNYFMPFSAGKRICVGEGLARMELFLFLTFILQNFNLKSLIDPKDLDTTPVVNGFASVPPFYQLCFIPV
Cytochrome P450 2D6 (Homo sapiens), sequence (P10635 whole entry, looked up): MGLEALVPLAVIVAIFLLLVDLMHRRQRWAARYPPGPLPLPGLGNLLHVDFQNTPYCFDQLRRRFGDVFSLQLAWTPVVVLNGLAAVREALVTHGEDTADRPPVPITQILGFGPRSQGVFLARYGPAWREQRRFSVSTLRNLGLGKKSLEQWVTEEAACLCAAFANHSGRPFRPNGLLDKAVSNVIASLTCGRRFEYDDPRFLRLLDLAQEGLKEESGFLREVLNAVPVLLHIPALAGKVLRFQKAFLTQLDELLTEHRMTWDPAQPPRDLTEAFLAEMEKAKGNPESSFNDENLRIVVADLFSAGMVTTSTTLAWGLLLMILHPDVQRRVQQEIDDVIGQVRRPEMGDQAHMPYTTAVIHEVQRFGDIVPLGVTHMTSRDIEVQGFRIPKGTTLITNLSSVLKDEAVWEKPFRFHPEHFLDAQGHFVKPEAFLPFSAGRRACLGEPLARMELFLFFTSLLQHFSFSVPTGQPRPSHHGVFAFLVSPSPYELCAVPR
Cytochrome P450 3A4 (Homo sapiens), sequence (P08684 whole entry, looked up): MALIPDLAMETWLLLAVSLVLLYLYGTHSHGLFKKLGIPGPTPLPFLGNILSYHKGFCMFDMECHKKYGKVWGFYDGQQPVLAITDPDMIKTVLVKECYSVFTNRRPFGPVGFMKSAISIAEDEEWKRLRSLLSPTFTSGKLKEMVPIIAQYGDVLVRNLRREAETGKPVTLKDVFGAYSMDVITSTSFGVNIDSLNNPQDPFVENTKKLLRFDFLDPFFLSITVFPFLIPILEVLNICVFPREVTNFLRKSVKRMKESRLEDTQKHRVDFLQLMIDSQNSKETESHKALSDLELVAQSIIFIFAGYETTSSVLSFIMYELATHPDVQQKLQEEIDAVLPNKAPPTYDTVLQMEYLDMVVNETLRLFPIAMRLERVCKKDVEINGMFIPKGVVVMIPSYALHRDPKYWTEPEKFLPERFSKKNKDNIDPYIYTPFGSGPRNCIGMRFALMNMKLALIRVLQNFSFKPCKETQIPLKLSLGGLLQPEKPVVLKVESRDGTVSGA
Lysosomal acid glucosylceramidase (Homo sapiens), sequence (P04062 whole entry, looked up): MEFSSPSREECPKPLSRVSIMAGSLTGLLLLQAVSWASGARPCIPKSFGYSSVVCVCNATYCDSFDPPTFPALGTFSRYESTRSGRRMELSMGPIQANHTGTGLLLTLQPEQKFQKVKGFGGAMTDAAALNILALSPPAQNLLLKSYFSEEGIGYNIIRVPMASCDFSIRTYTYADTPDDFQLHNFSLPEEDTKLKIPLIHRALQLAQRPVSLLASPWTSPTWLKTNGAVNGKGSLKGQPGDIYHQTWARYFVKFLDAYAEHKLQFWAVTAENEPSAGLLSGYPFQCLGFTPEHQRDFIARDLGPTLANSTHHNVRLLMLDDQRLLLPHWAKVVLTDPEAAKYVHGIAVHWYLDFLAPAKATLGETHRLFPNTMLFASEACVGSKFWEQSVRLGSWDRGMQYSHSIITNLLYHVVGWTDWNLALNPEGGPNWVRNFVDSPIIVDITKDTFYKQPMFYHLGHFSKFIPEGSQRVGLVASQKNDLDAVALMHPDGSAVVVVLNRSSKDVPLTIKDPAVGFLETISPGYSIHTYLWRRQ
Glucocorticoid receptor (Homo sapiens), sequence (P04150 whole entry, looked up, the tested form may be a part): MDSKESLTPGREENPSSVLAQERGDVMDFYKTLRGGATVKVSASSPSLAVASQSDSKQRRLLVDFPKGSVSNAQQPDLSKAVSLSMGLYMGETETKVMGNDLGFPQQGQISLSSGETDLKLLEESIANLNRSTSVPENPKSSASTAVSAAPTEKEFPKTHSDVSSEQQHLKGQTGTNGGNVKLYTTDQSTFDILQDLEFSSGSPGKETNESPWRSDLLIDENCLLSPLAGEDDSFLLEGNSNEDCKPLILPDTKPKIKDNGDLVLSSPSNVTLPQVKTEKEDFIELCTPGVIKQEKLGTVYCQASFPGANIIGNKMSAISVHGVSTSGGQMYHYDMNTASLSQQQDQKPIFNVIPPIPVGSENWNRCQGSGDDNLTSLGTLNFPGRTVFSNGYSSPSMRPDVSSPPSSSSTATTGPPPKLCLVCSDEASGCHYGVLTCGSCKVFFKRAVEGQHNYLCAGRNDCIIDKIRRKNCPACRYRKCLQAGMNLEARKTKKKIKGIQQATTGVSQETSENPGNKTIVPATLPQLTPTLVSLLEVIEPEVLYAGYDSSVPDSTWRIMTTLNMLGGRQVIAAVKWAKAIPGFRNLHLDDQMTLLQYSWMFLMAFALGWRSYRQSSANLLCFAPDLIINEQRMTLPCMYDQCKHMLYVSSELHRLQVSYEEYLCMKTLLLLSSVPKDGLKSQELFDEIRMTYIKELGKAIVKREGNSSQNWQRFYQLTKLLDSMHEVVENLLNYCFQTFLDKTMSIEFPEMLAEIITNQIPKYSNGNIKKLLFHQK

As for `NCCC1([N+](=O)[O-])CCNCC1`, the Potency in experiment [1] is over 11.4 µM; in experiment [5] it was over 46 µM; in experiment [6] it was over 9.22 µM. The activity change, negative = inhibition was 2% in experiment [2] and 12.9% in [3]. Also, the activity, negative = inhibition in [4] was -18.7%. Also, the Potency result in experiment [7] and in experiment [8] was “inactive” each time. Besides, the activation in experiment [9] is 13.3%.
For `O=c1[nH]c(SCc2cccc([N+](=O)[O-])c2)nc2nc[nH]c12`, the values for the Potency in [1], in experiment [5] and in experiment [6] were over 11.4 µM, over 46 µM and over 9.22 µM, respectively. For the same molecule, the activity change, negative = inhibition in experiment [2] was -0.65%; in [3] it was -8.58%. Moreover, the activity, negative = inhibition in experiment [4] is 8.09%. The Potency result in [7], in [8], in experiment [10] and in [11] was “inactive” in each case.
Consider `Cc1[nH]c(N)nc(=S)c1CCCNc1ccccc1`, for which the Potency in experiment [1] is over 11.4 µM; in experiment [5] it was over 46 µM; in experiment [6] it was over 9.22 µM; in experiment [11], 2 µM (active). For the same molecule, the results for the activity change, negative = inhibition in experiment [2] and in experiment [3] were -2.18% and 3.26%, respectively. Further, the activity, negative = inhibition in [4] was 3.47%. Besides, the Potency entry in experiment [7], in [8] and in experiment [10] was “inactive” each time.
Turning to `N#Cc1c(NC(=O)CCC(=O)O)ccc2ccccc12`, the Potency is over 11.4 µM in experiment [1], over 46 µM in experiment [5] and over 9.22 µM in [6]. Also, the activity change, negative = inhibition in [2] was -3.75%; in [3], 18.9%. In [4], the activity, negative = inhibition was 4.61%. In addition, the Potency result in experiment [7], in [8] and in experiment [11] was “inactive” throughout. Further, the activation in [9] is 3.84%.
For the molecule `N#C/C(=C(\O)C(=O)O)c1ccc(-c2cccc3ccccc23)cc1`, the values for the Potency in [1], in experiment [5] and in [6] were over 11.4 µM, over 46 µM and over 9.22 µM, respectively. For the same molecule, the activity change, negative = inhibition in experiment [2] is -3.67%; in [3], 4.07%. Also, in experiment [4], the activity, negative = inhibition is 3.75%. The Potency result in [7], in experiment [8] and in experiment [11] was “inactive” each time.
For `Cc1ccc(CSC(N)=Nc2ccccc2)cc1C`, the Potency in experiment [1] is over 11.4 µM; in [5] it was over 46 µM; in [6], over 9.22 µM; in experiment [12], 0.794 µM (active); in experiment [11], 2 µM (active). Also, the activity change, negative = inhibition in experiment [2] is 6.56%; in [3], -3.46%. For the same molecule, the activity, negative = inhibition in experiment [4] was -10.5%. Besides, the Potency entry in [7], in [8] and in experiment [10] was “inactive” in each case.
Turning to `CN(Cc1cc(Br)cc(Br)c1O)Cc1c(O)ccc2ccccc12`, the Potency in experiment [1] was over 11.4 µM; in experiment [5], over 46 µM; in experiment [6], over 9.22 µM; in experiment [12] it was 1.58 µM (active); in [11], 0.501 µM (active). The activity change, negative = inhibition is 3.01% in [2] and -25.5% in [3]. Besides, in [4], the activity, negative = inhibition was -8.41%. Besides, the Potency entry in experiment [7] and in experiment [8] was “inactive” each time.
In the case of `O=C(O)c1ccccc1-c1ccccc1C(=O)Nc1ccc2c(c1)[nH]c(=O)c1ccccc12`, the results for the Potency in experiment [1], in experiment [5] and in [6] were over 11.4 µM, over 46 µM and over 9.22 µM, respectively. The activity change, negative = inhibition was -4.06% in experiment [2] and 1.08% in experiment [3]. Besides, in experiment [4], the activity, negative = inhibition is -25.4%. The Potency entry in experiment [7], in experiment [8] and in [10] was “inactive” throughout.
Consider `CN(C)c1ncnc2c1ncn2CCn1cnc2c(N(C)C)ncnc21`, for which the Potency in [1] is over 11.4 µM; in [5] it was over 46 µM; in experiment [6], over 9.22 µM. The activity change, negative = inhibition in [2] and in experiment [3] was 7.13% each time. The activity, negative = inhibition in [4] is 11.6%. The Potency entry in [7], in experiment [8] and in [12] was “inactive” in each case.
`N#C/C(=C\NC(=S)c1ccncc1)c1nc2ccccc2s1`: the Potency was over 11.4 µM in experiment [1], over 46 µM in experiment [5] and over 9.22 µM in [6]. Further, the activity change, negative = inhibition was -3.92% in experiment [2] and 8.12% in experiment [3]. Besides, the activity, negative = inhibition in experiment [4] is 11.3%. Besides, the Potency result in [7], in experiment [8] and in experiment [10] was “inactive” each time.
In the case of `CC(C)(C)c1c2c(c(C(C)(C)C)c3c1OCN(Cc1ccccc1)C3)OCN(Cc1ccccc1)C2`, the Potency in experiment [1] was over 11.4 µM; in experiment [5], over 46 µM; in experiment [6], over 9.22 µM. The activity change, negative = inhibition in [2] was 0.594%; in experiment [3] it was 0.0878%. In addition, in experiment [4], the activity, negative = inhibition is -2.37%. Moreover, the Potency result in experiment [7], in experiment [8] and in experiment [11] was “inactive” in each case.
Take `Cc1cc(=O)oc2cc(O)c(CN(C)CC(=O)O)cc12`: the Potency in experiment [1] was over 11.4 µM; in [5], over 46 µM; in experiment [6], over 9.22 µM. Besides, the activity change, negative = inhibition in [2] was 8.78%; in experiment [3], 10.9%. Moreover, the activity, negative = inhibition in experiment [4] is -5.54%. Further, the Potency result in experiment [7], in experiment [8] and in experiment [11] was “inactive” each time. Moreover, the activation in experiment [9] was 2.1%.
Regarding `C[N+](C)(C)c1nc(N)nc2c1ncn2[C@H]1O[C@@H](CO)[C@@H](O)[C@H]1O`, the Potency in experiment [1] is over 11.4 µM; in experiment [5] it was over 46 µM; in [6], over 9.22 µM. Also, the activity change, negative = inhibition in experiment [2] was 6.27%; in [3] it was 2.16%. Further, the activity, negative = inhibition in [4] is -3.17%. The Potency result in experiment [7], in experiment [8] and in experiment [11] was “inactive” each time.
